Experimental data from PubChem BioAssay AID1159580 (chemical genetic matrix, 2015).
Several values for one entry are separate records, joined by “and”; a condition that tells them apart may be missing. Equal entries are not always repeated. The whole screen tested about 5,500 compounds, of which about 2,000 (36%) were called active. Roughly 18% stayed inconclusive and do not appear here. Cut-off read from the data, not from the text of the source: active = normalized growth mostly below about 0.91 (no sharp cut-off); inconclusive = no clear call, values can overlap the other calls; inactive = mostly above about 0.92. Some of the results follow.

Test: chemical genetic growth profiling, strain panel (AID 1159580);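 note: tested at 20 µM; growth read once vehicle control cultures reached saturation at 30 °C; 1 = growth at the plate median or of vehicle wells; lower values mean less growth of the strain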
Settings: S. cerevisiae deletion strains, growth OD

Measured: normalized growth

CS(=O)(=O)c1ccc([C@@H](O)[C@@H](CO)NC(=O)C(Cl)Cl)cc1
inactive: locus YAL013W, strain DEP1, active compounds read low 0.978 | locus YAL021C, strain ccr4, active compounds read low 1.05 | locus YAL026C, strain drs2, active compounds read low 1.04 | locus YAL030W, strain snc1, active compounds read low 1.01 | locus YBL061C, strain skt5, active compounds read low 1.02 | locus YBR009C, strain hhf1, active compounds read low 1.01 | locus YBR021W, strain FUR4, active compounds read low 1.1 | locus YBR023C, strain chs3, active compounds read low 1.04 | locus YBR171W, strain sec66, active compounds read low 1.04 | locus YBR229C, strain ROT2, active compounds read low 0.964 | locus YBR231C, strain swc5, active compounds read low 1.02 | locus YBR279W, strain paf1, active compounds read low 1.04 | locus YCL011C, strain gbp2, active compounds read low 1.03 | locus YCL016C, strain dcc1, active compounds read low 1.04 | locus YCL029C, strain bik1, active compounds read low 0.981 | locus YCL069W, strain vba3, active compounds read low 1.03 | locus YCR088W, strain abp1, active compounds read low 1.03 | locus YDL005C, strain med2, active compounds read low 1.02 | locus YDL035C, strain GPR1, active compounds read low 0.988 | locus YDL040C, strain nat1, active compounds read low 1.02 | locus YDL074C, strain BRE1, active compounds read low 0.957 | locus YDL101C, strain DUN1, active compounds read low 0.967 | locus YDL134C, strain PPH21, active compounds read low 0.985 | locus YDL185W, strain tfp1, active compounds read low 0.941 | locus YDL192W, strain arf1, active compounds read low 0.981 | locus YDR001C, strain nth1, active compounds read low 1.02 | locus YDR069C, strain doa4, active compounds read low 1 | locus YDR101C, strain arx1, active compounds read low 0.998 | locus YDR137W, strain rgp1, active compounds read low 1.06 | locus YDR150W, strain NUM1, active compounds read low 0.977 | locus YDR159W, strain sac3, active compounds read low 0.942 | locus YDR162C, strain NBP2, active compounds read low 0.954 | locus YDR195W, strain ref2 1.01 | locus YDR297W, strain sur2, active compounds read low 1.02 | locus YDR318W, strain mcm21, active compounds read low 0.998 | locus YDR334W, strain swr1, active compounds read low 1.02 | locus YDR335W, strain msn5, active compounds read low 1.04 | locus YDR388W, active compounds read low 0.991 | locus YDR392W, strain spt3, active compounds read low 0.947 | locus YDR502C, strain sam2, active compounds read low 0.997 | locus YEL003W, strain gim4, active compounds read low 1.01 | locus YEL037C, strain rad23, active compounds read low 1.02 | locus YEL061C, strain CIN8 (second series), active compounds read low 1.02 | locus YEL061C, strain CIN8, active compounds read low 0.979 | locus YER015W, strain faa2, active compounds read low 1.02 | locus YER016W, strain bim1, active compounds read low 1.04 | locus YER110C, active compounds read low 0.974 | locus YER111C, strain swi4, active compounds read low 1.03 | locus YER155C, strain BEM2 (second series), active compounds read low 1.03 | locus YER155C, strain BEM2, active compounds read low 1 | locus YER167W, strain BCK2, active compounds read low 0.985 | locus YFR010W, strain ubp6, active compounds read low 1.02 | locus YGL078C, strain dbp3, active compounds read low 1 | locus YGL086W, strain mad1, active compounds read low 1 | locus YGL167C, strain pmr1, active compounds read low 1.02 | locus YGL173C, strain kem1, active compounds read low 1.02 | locus YGL227W, strain vid30, active compounds read low 1.02 | locus YGL240W, strain doc1, active compounds read low 0.996 | locus YGL248W, strain PDE1, active compounds read low 0.968 | locus YGL253W, strain hxk2, active compounds read low 1.05 | locus YGR078C, strain PAC10, active compounds read low 0.993 | locus YGR135W, strain pre9, active compounds read low 0.98 | locus YGR229C, strain SMI1, active compounds read low 0.979 | locus YGR252W, strain gcn5, active compounds read low 1.06 | locus YHR013C, strain ard1, active compounds read low 1.05 | locus YHR027C, strain rpn1, active compounds read low 1.02 | locus YHR030C, strain SLT2, active compounds read low 0.983 and 0.994 | locus YHR079C, strain IRE1 (second series), active compounds read low 0.998 | locus YHR079C, strain IRE1, active compounds read low 0.982 | locus YHR094C, strain hxt1, active compounds read low 0.991 | locus YHR129C, strain ARP1, active compounds read low 0.989 | locus YHR142W, strain chs7, active compounds read low 1.07 | locus YHR200W, strain rpn10, active compounds read low 0.989 | locus YIL066C, strain RNR3, active compounds read low 0.995 | locus YIL073C, strain SPO22, active compounds read low 0.998 | locus YIL125W, strain kgd1, active compounds read low 0.992 | locus YIR030C, strain dcg1, active compounds read low 0.978 | locus YJL092W, strain hpr5, active compounds read low 1.02 | locus YJL095W, strain BCK1 (second series), active compounds read low 1.01 | locus YJL095W, strain BCK1, active compounds read low 1 and 0.995 | locus YJL115W, strain asf1, active compounds read low 1.04 | locus YJL129C, strain trk1, active compounds read low 1.05 | locus YJL134W, strain LCB3, active compounds read low 0.974 | locus YJL154C, strain vps35, active compounds read low 1.03 | locus YJL164C, strain tpk1, active compounds read low 1.01 | locus YJL166W, strain qcr8, active compounds read low 1.02 | locus YJL168C, strain set2, active compounds read low 0.985 | locus YJL187C, strain SWE1 (second series), active compounds read low 0.975 | locus YJR043C, strain POL32, active compounds read low 1.01 | locus YJR066W, strain TOR1, active compounds read low 0.962 | locus YJR075W, strain HOC1, active compounds read low 0.983
